About 8,800 targets were measured; listed, in parts, are those with a hit and a random draw of the rest. About 0.5% of all pairs of compound and target were hits.
compound: Cn1cc(CNCC2CCN(c3ncc(C(=O)NO)cn3)CC2)c2ccccc21 [quisinostat]; assay: log2 fold change, soluble protein after heating vs DMSO (PISA); higher = thermal stabilisation; K562 lysate, 10 uM; active = over 0.2 and 3.5 SD of the protein, either way, in both replicates (recomputed)
Method in brief: (§1)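 To prepare the extract, K562 pellets were dounce-homogenised in PBS pH 7.4 with 1 mM MgCl2, giving crude material at 1 mg/mL protein. This was treated with 10 μM compound for 30 min, then heated in aliquots for 3 min over 48°C-58°C before pooling and addition of NP-40 to 0.5% at 4°C. Centrifugation at 21,000xg for 90 min left soluble protein in the supernatant, which TMTpro 16plex LC-MS/MS quantified with equalised channel sums. Results are log-two fold changes in thermal stability compared with solvent controls, from duplicates.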

Chain of UniProt Q9BZD4 (Q9BZD4 whole entry, looked up): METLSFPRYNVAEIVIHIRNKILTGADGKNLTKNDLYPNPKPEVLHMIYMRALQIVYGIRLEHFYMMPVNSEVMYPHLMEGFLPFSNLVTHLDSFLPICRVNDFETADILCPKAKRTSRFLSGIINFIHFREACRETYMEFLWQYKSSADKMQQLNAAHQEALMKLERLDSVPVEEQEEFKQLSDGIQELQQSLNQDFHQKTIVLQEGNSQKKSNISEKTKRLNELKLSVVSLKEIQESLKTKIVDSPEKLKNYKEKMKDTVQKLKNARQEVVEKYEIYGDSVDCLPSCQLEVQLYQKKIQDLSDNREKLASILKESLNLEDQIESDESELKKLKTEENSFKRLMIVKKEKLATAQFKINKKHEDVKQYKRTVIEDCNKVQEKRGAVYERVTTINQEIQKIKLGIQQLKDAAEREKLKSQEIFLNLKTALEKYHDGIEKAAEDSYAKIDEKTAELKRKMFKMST
Chain of MTHFD1, A0A384N5Y3 (A0A384N5Y3 whole entry, looked up): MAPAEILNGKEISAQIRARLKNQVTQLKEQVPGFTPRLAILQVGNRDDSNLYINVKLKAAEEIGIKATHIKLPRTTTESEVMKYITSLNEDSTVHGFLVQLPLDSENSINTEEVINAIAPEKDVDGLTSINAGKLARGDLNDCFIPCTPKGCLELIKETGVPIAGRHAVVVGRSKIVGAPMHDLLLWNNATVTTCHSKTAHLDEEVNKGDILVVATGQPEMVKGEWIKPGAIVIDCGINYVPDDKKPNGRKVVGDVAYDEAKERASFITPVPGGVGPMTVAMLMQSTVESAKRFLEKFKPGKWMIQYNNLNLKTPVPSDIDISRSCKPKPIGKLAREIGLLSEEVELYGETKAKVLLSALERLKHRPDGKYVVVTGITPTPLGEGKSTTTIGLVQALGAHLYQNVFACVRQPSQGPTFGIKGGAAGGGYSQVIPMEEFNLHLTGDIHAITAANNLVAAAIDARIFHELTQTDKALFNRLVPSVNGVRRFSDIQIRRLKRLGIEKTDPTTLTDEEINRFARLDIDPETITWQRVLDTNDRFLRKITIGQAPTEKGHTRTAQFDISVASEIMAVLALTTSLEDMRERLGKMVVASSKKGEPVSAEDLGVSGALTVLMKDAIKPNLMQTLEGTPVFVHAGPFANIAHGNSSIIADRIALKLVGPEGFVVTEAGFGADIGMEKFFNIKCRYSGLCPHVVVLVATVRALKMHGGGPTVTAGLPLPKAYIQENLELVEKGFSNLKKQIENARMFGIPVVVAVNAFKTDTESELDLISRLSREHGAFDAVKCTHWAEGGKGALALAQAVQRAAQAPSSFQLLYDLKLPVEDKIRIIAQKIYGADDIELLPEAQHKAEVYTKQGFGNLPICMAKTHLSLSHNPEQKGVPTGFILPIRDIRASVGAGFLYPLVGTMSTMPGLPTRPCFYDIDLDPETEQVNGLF
Chain of UniProt Q15003 (Q15003 whole entry, looked up): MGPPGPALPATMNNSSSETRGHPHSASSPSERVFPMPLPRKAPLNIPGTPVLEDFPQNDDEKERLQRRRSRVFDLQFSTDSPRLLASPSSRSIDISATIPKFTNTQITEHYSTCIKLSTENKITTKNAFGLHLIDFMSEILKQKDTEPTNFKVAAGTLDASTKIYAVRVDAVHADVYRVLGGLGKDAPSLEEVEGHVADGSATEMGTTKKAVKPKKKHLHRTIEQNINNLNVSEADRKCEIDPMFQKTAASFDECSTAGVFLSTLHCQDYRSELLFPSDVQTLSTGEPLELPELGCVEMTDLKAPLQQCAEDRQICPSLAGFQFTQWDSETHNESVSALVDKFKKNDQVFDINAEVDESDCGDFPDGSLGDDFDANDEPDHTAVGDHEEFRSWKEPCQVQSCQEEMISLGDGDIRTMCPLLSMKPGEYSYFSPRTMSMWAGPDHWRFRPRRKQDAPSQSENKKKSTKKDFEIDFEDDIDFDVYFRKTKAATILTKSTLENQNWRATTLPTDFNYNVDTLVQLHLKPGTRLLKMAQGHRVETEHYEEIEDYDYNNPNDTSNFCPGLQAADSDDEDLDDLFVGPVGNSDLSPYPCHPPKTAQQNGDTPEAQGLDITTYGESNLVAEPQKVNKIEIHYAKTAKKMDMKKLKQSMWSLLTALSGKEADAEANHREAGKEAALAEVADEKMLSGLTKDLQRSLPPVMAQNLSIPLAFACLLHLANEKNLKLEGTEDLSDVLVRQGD
Chain of UniProt Q9BTC8 (Q9BTC8 whole entry, looked up): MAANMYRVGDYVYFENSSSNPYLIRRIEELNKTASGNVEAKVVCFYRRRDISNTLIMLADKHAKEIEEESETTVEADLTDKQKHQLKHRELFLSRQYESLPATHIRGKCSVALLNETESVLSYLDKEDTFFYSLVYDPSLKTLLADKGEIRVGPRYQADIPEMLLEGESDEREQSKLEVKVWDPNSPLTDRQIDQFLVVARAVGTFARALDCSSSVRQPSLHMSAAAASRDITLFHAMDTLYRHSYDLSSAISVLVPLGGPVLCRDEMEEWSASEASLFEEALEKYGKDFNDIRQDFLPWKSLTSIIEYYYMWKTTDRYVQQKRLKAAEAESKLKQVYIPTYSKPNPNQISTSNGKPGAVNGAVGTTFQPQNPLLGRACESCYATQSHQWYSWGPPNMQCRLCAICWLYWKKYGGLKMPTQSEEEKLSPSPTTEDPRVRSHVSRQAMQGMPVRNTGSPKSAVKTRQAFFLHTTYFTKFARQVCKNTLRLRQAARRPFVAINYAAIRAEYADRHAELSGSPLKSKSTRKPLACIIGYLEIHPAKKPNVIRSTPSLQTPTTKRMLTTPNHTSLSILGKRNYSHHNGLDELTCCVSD
Chain of UniProt O00159 (O00159 whole entry, looked up): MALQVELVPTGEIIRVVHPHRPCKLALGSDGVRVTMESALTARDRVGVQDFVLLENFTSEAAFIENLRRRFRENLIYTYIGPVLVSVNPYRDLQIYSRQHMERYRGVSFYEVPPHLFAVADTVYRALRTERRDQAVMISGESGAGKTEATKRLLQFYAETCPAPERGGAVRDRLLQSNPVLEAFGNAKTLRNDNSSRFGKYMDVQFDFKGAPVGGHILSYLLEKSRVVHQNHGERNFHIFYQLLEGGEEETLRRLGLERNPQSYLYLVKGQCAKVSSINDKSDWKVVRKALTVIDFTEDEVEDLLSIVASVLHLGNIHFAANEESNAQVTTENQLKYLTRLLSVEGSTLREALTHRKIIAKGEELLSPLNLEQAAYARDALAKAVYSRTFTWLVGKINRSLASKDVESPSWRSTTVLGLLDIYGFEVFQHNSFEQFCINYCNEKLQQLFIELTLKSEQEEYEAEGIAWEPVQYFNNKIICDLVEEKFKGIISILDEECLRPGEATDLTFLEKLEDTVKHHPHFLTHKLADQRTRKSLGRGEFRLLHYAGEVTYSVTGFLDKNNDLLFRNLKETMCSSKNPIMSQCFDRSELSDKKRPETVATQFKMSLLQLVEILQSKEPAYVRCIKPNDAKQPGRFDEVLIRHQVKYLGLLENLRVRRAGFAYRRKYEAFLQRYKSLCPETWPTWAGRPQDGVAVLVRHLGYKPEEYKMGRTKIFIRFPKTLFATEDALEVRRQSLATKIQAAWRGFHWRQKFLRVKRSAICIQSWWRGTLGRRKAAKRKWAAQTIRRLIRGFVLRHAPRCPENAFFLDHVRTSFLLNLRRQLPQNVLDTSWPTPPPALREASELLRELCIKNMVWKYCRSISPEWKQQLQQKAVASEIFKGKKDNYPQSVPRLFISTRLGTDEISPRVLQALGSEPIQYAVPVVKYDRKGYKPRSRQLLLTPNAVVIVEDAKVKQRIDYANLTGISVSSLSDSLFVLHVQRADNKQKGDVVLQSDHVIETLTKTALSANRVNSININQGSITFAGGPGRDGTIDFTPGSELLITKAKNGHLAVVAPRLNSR
Chain of UniProt O43913 (O43913 whole entry, looked up): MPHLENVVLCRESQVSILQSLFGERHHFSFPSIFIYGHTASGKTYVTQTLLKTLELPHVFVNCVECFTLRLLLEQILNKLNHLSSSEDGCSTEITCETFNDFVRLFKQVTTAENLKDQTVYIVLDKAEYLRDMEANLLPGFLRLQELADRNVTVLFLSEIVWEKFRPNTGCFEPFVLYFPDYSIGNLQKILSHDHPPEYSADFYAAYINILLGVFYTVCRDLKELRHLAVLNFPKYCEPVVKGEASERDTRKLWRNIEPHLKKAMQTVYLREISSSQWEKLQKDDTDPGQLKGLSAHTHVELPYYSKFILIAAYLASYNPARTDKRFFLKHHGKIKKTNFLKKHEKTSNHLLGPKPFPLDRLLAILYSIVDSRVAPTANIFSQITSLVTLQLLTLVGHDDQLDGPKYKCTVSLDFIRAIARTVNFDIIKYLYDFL
Chain of UniProt Q9BZ23 (Q9BZ23 whole entry, looked up): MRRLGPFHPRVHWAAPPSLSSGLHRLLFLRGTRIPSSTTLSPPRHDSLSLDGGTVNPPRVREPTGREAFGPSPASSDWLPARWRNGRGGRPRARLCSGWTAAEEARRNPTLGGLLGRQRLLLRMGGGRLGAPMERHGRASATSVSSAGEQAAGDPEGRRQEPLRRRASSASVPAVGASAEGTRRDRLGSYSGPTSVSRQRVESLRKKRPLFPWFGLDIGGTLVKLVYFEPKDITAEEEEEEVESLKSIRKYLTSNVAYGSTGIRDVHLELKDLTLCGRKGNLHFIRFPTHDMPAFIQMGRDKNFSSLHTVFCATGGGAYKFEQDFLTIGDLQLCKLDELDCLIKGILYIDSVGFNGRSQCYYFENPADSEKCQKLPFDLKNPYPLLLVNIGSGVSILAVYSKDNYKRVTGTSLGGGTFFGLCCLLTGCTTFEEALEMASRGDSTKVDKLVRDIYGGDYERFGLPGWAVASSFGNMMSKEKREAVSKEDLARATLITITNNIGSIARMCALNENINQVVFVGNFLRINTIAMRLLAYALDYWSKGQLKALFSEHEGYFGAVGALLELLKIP

| Target | log2 fold change |
| --- | --- |
| NUP205 (UniProt Q92621) | -0.041 (inactive) |
| MTOR (UniProt P42345) | -0.067 (inactive) |
| NF1 (UniProt P21359) | -0.059 (inactive) |
| ORC5 (UniProt O43913) | -0.107 (inactive) |
| OSBP2 (UniProt Q969R2) | -0.184 (inactive) |
| PANK2 (UniProt Q9BZ23) | 0.045 (inactive) |
| MYCBP2 (UniProt O75592) | -0.116 (inactive) |
| NPTN (UniProt Q9Y639) | -0.038 (inactive) |
| NNT (UniProt Q13423) | 0.01 (inactive) |
| OAT (UniProt P04181) | -0.002 (inactive) |
| MTHFD1, A0A384N5Y3 | -0.044 (inactive) |
| NIPBL (UniProt Q6KC79) | -0.043 (inactive) |
| NBEAL2 (UniProt Q6ZNJ1) | -0.077 (inactive) |
| N4BP2 (UniProt Q86UW6) | -0.001 (inactive) |
| NFKBIE (UniProt O00221) | -0.004 (inactive) |
| MTA3 (UniProt Q9BTC8) | -0.061 (inactive) |
| NFATC4 isoform 2 (UniProt Q14934) | -0.07 (inactive) |
| NAA35 (UniProt Q5VZE5) | -0.075 (inactive) |
| OPA1 isoform 2 (UniProt O60313) | 0.055 (inactive) |
| NAA30 (UniProt Q147X3) | 0.032 (inactive) |
| MYO1C (UniProt O00159) | -0.052 (inactive) |
| NUF2 (UniProt Q9BZD4) | -0.012 (inactive) |
| NCAPH (UniProt Q15003) | 0.005 (inactive) |

compound: Cn1cncc1[C@@](N)(c1ccc(Cl)cc1)c1ccc2c(c1)c(-c1cccc(Cl)c1)cc(=O)n2C [tipifarnib]; assay: as above
Method in brief: as §1

| Target | log2 fold change |
| --- | --- |
| OGFOD2 (UniProt Q6N063) | 0.026 (inactive) |
| MTA2 (UniProt O94776) | -0.007 (inactive) |
| NDC1 (UniProt Q9BTX1) | 0.009 (inactive) |
| OLA1 (UniProt Q9NTK5) | 0.018 (inactive) |
| OCRL (UniProt Q01968) | 0.048 (inactive) |
| NCAPG2 (UniProt Q86XI2) | 0.003 (inactive) |
| NUP133 (UniProt Q8WUM0) | -0.039 (inactive) |
| NCKAP1L (UniProt P55160) | 0.032 (inactive) |
| MRPL53 (UniProt Q96EL3) | -0.034 (inactive) |
| MRPS12 (UniProt O15235) | -0.012 (inactive) |
| NDUFS1 isoform 2 (UniProt P28331) | -0.002 (inactive) |
| NCOR2 (UniProt C9J0Q5) | -0.045 (inactive) |
| NUP205 (UniProt Q92621) | -0.027 (inactive) |
| MTOR (UniProt P42345) | 0.015 (inactive) |
| NF1 (UniProt P21359) | 0.018 (inactive) |
| ORC5 (UniProt O43913) | -0.004 (inactive) |
| OSBP2 (UniProt Q969R2) | -0.053 (inactive) |
| PANK2 (UniProt Q9BZ23) | 0.126 (inactive) |

| Target | log2 fold change |
| --- | --- |
| MYCBP2 (UniProt O75592) | -0.008 (inactive) |
| NPTN (UniProt Q9Y639) | 0.043 (inactive) |
| NNT (UniProt Q13423) | 0.009 (inactive) |
| OAT (UniProt P04181) | 0.024 (inactive) |
| MTHFD1, A0A384N5Y3 | -0.02 (inactive) |
| NIPBL (UniProt Q6KC79) | 0.014 (inactive) |
| NBEAL2 (UniProt Q6ZNJ1) | -0.017 (inactive) |
| N4BP2 (UniProt Q86UW6) | -0.061 (inactive) |
| NFKBIE (UniProt O00221) | -0.112 (inactive) |
| MTA3 (UniProt Q9BTC8) | 0.009 (inactive) |
| NFATC4 isoform 2 (UniProt Q14934) | -0.066 (inactive) |
| NAA35 (UniProt Q5VZE5) | 0.034 (inactive) |
| OPA1 isoform 2 (UniProt O60313) | -0.035 (inactive) |
| NAA30 (UniProt Q147X3) | -0.097 (inactive) |
| MYO1C (UniProt O00159) | 0.019 (inactive) |
| NUF2 (UniProt Q9BZD4) | 0.003 (inactive) |
| NCAPH (UniProt Q15003) | 0.023 (inactive) |

compound: NC(=O)Nc1cc(-c2cccc(F)c2)sc1C(=O)N[C@H]1CCCNC1; assay: as above
Method in brief: as §1

| Target | log2 fold change |
| --- | --- |
| OGFOD2 (UniProt Q6N063) | 0.049 (inactive) |
| MTA2 (UniProt O94776) | 0.03 (inactive) |
| NDC1 (UniProt Q9BTX1) | 0 (inactive) |
| OLA1 (UniProt Q9NTK5) | 0.022 (inactive) |
| OCRL (UniProt Q01968) | -0.018 (inactive) |
| NCAPG2 (UniProt Q86XI2) | 0.061 (inactive) |
| NUP133 (UniProt Q8WUM0) | 0.006 (inactive) |
| NCKAP1L (UniProt P55160) | 0.055 (inactive) |
| MRPL53 (UniProt Q96EL3) | -0.041 (inactive) |
| MRPS12 (UniProt O15235) | 0.01 (inactive) |
| NDUFS1 isoform 2 (UniProt P28331) | -0.018 (inactive) |
| NCOR2 (UniProt C9J0Q5) | 0.047 (inactive) |
| NUP205 (UniProt Q92621) | 0.052 (inactive) |
| MTOR (UniProt P42345) | 0.04 (inactive) |
| NF1 (UniProt P21359) | 0.041 (inactive) |
| ORC5 (UniProt O43913) | 0.098 (inactive) |
| OSBP2 (UniProt Q969R2) | 0.052 (inactive) |
| PANK2 (UniProt Q9BZ23) | -0.053 (inactive) |

| Target | log2 fold change |
| --- | --- |
| MYCBP2 (UniProt O75592) | 0.019 (inactive) |
| NPTN (UniProt Q9Y639) | 0.031 (inactive) |
| NNT (UniProt Q13423) | -0.021 (inactive) |
| OAT (UniProt P04181) | -0.01 (inactive) |
| MTHFD1, A0A384N5Y3 | 0.039 (inactive) |
| NIPBL (UniProt Q6KC79) | 0.02 (inactive) |
| NBEAL2 (UniProt Q6ZNJ1) | 0.033 (inactive) |
| N4BP2 (UniProt Q86UW6) | 0.037 (inactive) |
| NFKBIE (UniProt O00221) | 0.025 (inactive) |
| MTA3 (UniProt Q9BTC8) | 0.03 (inactive) |
| NFATC4 isoform 2 (UniProt Q14934) | 0.01 (inactive) |
| NAA35 (UniProt Q5VZE5) | 0.001 (inactive) |
| OPA1 isoform 2 (UniProt O60313) | 0.025 (inactive) |
| NAA30 (UniProt Q147X3) | 0.001 (inactive) |
| MYO1C (UniProt O00159) | -0.082 (inactive) |
| NUF2 (UniProt Q9BZD4) | 0.061 (inactive) |
| NCAPH (UniProt Q15003) | 0.013 (inactive) |

— the supplement of paper PMC10849652
